Laboratory results from the supplement of paper PMC10849652.
About 8,800 targets were measured; listed, in parts, are those with a hit and a random draw of the rest. About 0.5% of all pairs of compound and target were hits. Values without a mark were called inactive.

Legend:
Test in all cases: log2 fold change, soluble protein after heating vs DMSO (PISA); higher = thermal stabilisation; K562 lysate, 10 uM; active = over 0.2 and 3.5 SD of the protein, either way, in both replicates (recomputed)
lapatinib = compound: CS(=O)(=O)CCNCc1ccc(-c2ccc3ncnc(Nc4ccc(OCc5cccc(F)c5)c(Cl)c4)c3c2)o1 [lapatinib]
In short: (§1)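 Log-two fold change in thermal stability relative to solvent controls is reported from duplicates. For each sample, crude K562 extract from dounce-homogenised pellets in PBS pH 7.4 with 1 mM MgCl2, at 1 mg/mL protein, was treated with 10 μM compound for 30 min. Aliquots heated for 3 min across 48°C-58°C were pooled, brought to 0.5% NP-40 at 4°C and cleared at 21,000xg for 90 min. The supernatant was quantified by TMTpro 16plex LC-MS/MS with channel sums equalised.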

pictilisib = compound: CS(=O)(=O)N1CCN(Cc2cc3nc(-c4cccc5[nH]ncc45)nc(N4CCOCC4)c3s2)CC1 [pictilisib]
In short: as §1

crizotinib = compound: C[C@@H](Oc1cc(-c2cnn(C3CCNCC3)c2)cnc1N)c1c(Cl)ccc(F)c1Cl [crizotinib]
In short: as §1

[1] = compound: C[C@H](C1=CC=C(C=C1)C(=O)NC2=C3C=CNC3=NC=C2)N
In short: as §1

duvelisib = compound: C[C@H](Nc1ncnc2nc[nH]c12)c1cc2cccc(Cl)c2c(=O)n1-c1ccccc1 [duvelisib]
In short: as §1

gandotinib = compound: Cc1cc(Nc2cc(CN3CCOCC3)c3nc(C)c(Cc4ccc(Cl)cc4F)n3n2)n[nH]1 [gandotinib]
In short: as §1

tozasertib = compound: Cc1cc(Nc2cc(N3CCN(C)CC3)nc(Sc3ccc(NC(=O)C4CC4)cc3)n2)n[nH]1 [tozasertib]
In short: as §1

doramapimod = compound: Cc1ccc(-n2nc(C(C)(C)C)cc2NC(=O)Nc2ccc(OCCN3CCOCC3)c3ccccc23)cc1 [doramapimod]
In short: as §1

bafetinib = compound: Cc1ccc(NC(=O)c2ccc(CN3CC[C@H](N(C)C)C3)c(C(F)(F)F)c2)cc1Nc1nccc(-c2cncnc2)n1 [bafetinib]
In short: as §1

[2] = compound: Cc1cccc(CC(=O)N2CCc3c2ccc(-c2cn(C)c4ncnc(N)c24)c3F)n1
In short: as §1

nilotinib = compound: Cc1cn(-c2cc(NC(=O)c3ccc(C)c(Nc4nccc(-c5cccnc5)n4)c3)cc(C(F)(F)F)c2)cn1 [nilotinib]
In short: as §1

[3] = compound: Cc1nc(Nc2n[nH]c3c2CN(C(=O)N[C@H](CN(C)C)c2ccccc2)C3(C)C)c2sccc2n1
In short: as §1

dasatinib = compound: Cc1nc(Nc2ncc(C(=O)Nc3c(C)cccc3Cl)s2)cc(N2CCN(CCO)CC2)n1 [dasatinib]
In short: as §1

[4] = compound: Cc1ncc(-c2ccnc(Nc3ccc(S(C)(=O)=O)cc3)n2)n1C(C)C
In short: as §1

[5] = compound: Cn1cc(-c2ccc3c(c2)CCN3C(=O)Cc2cccc(C(F)(F)F)c2)c2c(N)ncnc21
In short: as §1

quisinostat = compound: Cn1cc(CNCC2CCN(c3ncc(C(=O)NO)cn3)CC2)c2ccccc21 [quisinostat]
In short: as §1

tipifarnib = compound: Cn1cncc1[C@@](N)(c1ccc(Cl)cc1)c1ccc2c(c1)c(-c1cccc(Cl)c1)cc(=O)n2C [tipifarnib]
In short: as §1

[6] = compound: NC(=O)Nc1cc(-c2cccc(F)c2)sc1C(=O)N[C@H]1CCCNC1
In short: as §1

[7] = compound: NC(=O)c1cnc(N[C@@H]2CCCC[C@@H]2N)nc1Nc1cccc(-n2nccn2)c1
In short: as §1

[8] = compound: NC1(c2ccc(-c3nc4ccn5c(=O)[nH]nc5c4cc3-c3ccccc3)cc2)CCC1
In short: as §1

UniProt P26640, sequence (P26640 whole entry, looked up): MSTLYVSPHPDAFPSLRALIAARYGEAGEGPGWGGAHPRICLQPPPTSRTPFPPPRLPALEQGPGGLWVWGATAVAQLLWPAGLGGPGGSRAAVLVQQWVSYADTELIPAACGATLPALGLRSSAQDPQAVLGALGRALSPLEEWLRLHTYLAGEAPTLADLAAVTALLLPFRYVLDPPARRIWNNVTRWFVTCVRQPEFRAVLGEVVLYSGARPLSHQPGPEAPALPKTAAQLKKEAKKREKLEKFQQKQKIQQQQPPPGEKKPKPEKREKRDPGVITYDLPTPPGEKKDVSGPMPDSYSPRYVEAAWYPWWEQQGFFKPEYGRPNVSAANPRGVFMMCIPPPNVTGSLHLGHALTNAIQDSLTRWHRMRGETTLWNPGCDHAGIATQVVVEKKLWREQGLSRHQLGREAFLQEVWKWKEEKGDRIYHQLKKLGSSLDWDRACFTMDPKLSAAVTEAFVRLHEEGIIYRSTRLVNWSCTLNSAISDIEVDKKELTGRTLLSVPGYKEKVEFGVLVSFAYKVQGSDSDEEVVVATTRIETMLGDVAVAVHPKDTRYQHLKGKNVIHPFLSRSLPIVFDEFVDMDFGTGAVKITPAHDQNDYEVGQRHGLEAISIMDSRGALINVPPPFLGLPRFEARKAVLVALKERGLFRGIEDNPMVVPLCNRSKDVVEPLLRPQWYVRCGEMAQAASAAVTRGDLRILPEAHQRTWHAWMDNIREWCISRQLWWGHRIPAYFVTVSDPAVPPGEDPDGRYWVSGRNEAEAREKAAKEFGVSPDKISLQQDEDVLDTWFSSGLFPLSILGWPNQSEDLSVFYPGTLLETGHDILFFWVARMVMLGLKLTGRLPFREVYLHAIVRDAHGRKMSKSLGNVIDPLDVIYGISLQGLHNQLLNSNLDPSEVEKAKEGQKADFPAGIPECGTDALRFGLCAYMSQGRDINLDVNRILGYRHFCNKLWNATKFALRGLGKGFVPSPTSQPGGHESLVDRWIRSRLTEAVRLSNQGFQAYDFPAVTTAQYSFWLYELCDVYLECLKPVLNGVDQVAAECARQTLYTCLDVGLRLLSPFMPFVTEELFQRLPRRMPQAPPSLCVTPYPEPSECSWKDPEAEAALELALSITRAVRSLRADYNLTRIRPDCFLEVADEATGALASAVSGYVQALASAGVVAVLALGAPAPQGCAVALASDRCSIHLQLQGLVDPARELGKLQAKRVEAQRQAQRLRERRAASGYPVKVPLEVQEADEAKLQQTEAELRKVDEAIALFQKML
UniProt Q70CQ2, sequence (Q70CQ2 whole entry, looked up): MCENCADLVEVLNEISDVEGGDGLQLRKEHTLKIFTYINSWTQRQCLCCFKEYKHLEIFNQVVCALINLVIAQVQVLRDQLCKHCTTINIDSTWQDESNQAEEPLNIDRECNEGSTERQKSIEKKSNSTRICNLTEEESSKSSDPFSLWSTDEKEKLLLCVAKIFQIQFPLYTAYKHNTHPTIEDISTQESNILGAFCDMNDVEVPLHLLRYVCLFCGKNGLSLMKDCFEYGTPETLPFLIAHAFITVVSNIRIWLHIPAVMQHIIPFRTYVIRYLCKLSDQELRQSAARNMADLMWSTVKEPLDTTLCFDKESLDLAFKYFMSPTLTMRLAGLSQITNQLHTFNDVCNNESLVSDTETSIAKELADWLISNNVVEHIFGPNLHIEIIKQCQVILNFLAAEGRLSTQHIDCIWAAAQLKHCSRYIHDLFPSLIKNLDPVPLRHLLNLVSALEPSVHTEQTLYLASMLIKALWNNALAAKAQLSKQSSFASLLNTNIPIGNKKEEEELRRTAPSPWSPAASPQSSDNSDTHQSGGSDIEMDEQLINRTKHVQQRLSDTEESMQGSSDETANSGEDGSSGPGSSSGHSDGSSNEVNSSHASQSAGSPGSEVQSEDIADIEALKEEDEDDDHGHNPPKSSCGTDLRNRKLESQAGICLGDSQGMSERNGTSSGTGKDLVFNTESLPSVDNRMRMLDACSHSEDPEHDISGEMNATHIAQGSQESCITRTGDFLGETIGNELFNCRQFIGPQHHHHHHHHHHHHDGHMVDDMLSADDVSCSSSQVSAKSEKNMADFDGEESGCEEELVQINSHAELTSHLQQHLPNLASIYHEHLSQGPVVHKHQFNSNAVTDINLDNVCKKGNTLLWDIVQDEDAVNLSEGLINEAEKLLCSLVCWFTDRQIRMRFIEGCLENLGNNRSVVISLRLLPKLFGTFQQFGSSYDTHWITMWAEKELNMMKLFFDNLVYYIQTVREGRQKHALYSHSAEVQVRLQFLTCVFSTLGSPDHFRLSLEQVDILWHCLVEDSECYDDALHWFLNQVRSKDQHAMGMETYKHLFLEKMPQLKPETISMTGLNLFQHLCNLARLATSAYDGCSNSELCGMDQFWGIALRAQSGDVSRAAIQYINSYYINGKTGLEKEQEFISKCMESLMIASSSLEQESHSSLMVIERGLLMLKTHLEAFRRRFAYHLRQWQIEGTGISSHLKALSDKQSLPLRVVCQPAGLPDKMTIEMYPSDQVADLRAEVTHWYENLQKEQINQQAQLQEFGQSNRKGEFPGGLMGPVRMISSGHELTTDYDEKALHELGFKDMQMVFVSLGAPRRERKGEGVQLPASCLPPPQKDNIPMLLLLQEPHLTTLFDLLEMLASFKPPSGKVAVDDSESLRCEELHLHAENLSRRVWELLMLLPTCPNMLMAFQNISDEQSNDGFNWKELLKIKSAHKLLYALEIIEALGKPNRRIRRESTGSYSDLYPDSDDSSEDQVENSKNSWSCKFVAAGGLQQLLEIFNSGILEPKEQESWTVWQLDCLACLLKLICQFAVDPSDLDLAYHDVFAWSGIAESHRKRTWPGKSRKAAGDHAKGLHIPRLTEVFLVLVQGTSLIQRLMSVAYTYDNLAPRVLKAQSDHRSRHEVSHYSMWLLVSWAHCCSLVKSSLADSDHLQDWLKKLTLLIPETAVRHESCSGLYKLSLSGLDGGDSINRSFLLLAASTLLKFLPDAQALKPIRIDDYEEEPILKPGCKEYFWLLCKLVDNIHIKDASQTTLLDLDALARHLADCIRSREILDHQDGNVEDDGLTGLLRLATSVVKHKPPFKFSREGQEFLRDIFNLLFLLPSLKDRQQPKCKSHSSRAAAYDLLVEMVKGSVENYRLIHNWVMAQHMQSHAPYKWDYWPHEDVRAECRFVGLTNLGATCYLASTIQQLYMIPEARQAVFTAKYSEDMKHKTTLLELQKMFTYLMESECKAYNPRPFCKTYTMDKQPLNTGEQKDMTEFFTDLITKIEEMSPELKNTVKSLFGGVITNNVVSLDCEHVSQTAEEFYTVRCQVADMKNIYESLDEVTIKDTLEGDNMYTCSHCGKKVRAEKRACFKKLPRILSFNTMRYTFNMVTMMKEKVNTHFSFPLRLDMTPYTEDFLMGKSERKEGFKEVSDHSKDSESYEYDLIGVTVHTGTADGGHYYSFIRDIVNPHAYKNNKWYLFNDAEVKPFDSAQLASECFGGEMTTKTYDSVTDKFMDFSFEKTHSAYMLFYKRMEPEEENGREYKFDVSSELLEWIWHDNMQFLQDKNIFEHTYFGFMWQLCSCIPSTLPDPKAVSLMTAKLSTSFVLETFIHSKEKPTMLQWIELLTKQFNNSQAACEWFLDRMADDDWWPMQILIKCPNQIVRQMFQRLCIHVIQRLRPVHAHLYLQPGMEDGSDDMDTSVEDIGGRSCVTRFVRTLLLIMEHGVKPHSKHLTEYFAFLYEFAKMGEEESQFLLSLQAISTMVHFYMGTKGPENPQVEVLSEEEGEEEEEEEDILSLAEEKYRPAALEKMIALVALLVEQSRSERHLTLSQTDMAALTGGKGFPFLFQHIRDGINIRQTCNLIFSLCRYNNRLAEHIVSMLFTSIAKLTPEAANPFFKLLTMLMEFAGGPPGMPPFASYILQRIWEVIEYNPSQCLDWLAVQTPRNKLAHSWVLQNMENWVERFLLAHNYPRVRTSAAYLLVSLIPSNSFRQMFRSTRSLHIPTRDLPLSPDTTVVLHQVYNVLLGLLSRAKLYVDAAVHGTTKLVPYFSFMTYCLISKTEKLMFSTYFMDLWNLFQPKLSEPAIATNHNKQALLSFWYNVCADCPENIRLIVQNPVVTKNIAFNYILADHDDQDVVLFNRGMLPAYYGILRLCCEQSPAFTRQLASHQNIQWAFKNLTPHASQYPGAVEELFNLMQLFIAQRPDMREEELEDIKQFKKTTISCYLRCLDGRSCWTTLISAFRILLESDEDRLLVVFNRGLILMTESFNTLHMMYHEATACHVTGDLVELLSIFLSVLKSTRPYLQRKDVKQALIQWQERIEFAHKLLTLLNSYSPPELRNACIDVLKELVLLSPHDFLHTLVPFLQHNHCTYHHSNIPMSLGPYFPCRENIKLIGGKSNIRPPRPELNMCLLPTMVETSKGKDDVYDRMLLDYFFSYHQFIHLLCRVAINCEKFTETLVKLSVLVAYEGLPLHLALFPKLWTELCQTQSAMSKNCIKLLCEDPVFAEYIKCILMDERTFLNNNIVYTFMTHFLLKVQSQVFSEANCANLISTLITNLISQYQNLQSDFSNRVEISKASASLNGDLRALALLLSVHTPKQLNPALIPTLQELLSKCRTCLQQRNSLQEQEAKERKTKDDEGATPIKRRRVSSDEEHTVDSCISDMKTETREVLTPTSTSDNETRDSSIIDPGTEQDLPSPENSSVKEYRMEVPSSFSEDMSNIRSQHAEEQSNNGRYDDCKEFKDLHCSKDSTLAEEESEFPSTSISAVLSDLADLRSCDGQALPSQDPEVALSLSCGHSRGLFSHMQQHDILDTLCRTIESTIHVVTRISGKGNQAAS
UniProt O00258, sequence (O00258 whole entry, looked up): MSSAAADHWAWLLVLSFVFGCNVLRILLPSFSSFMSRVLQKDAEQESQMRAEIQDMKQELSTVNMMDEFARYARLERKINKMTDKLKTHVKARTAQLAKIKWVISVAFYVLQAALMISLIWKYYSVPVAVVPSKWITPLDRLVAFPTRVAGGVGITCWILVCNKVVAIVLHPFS

Target	log2 fold change (lapatinib)	log2 fold change (pictilisib)	log2 fold change (crizotinib)	log2 fold change [1]	log2 fold change (duvelisib)	log2 fold change (gandotinib)	log2 fold change (tozasertib)	log2 fold change (doramapimod)	log2 fold change (bafetinib)	log2 fold change [2]	log2 fold change (nilotinib)	log2 fold change [3]	log2 fold change (dasatinib)	log2 fold change [4]	log2 fold change [5]	log2 fold change (quisinostat)	log2 fold change (tipifarnib)	log2 fold change [6]	log2 fold change [7]	log2 fold change [8]
UNC13D (UniProt Q70J99)	-0.032	-0.032	-0.038	0.029	-0.039	-0.089	-0.015	0.009	-0.066	0.002	0.043	-0.014	-0.05	0	0	-0.079	-0.006	0.05	0.022	-0.024
VCPIP1 (UniProt Q96JH7)	-0.061	-0.053	-0.052	-0.059	-0.002	-0.038	-0.028	0.025	-0.043	0.1	-0.006	0.044	-0.045	-0.025	0.016	-0.046	0.011	0.031	0.029	-0.059
USP9X (UniProt Q93008)	-0.031	-0.027	-0.058	-0.015	-0.017	-0.127	0.011	0.004	-0.034	0.027	-0.01	0	-0.045	0.002	0	-0.017	-0.024	0.03	0.02	-0.003
VRK1 (UniProt Q99986)	-0.005	0.002	-0.023	0.172	0.013	-0.078	-0.052	-0.052	-0.042	-0.014	-0.002	0	-0.001	0.005	0.032	-0.059	-0.018	0.015	0.003	-0.046
ZMYND8 isoform 19 (UniProt Q9ULU4)	-0.017	-0.044	-0.109	-0.105	-0.006	0.092	0.035	0.001	-0.028	0.049	-0.011	-0.056	-0.019	0.022	0.036	-0.073	-0.025	-0.004	0.009	0.043
ZNF451 (UniProt Q9Y4E5)	-0.044	-0.054	-0.042	-0.053	0.007	-0.069	-0.045	0.052	-0.074	0.003	0.016	0.013	-0.028	-0.033	0.02	-0.044	-0.049	0.022	0.044	-0.038
YES1 (UniProt P07947)	0	-0.063	-0.128	-0.101	-0.066	0.212	-0.105	-0.005	0.155	0.092	0.043	0.008	0.154	-0.104	-0.087	-0.084	-0.157	0.589 (active)	0.032	0.054
VARS (UniProt P26640)	-0.017	-0.027	-0.068	-0.004	0.002	-0.092	-0.021	0.022	-0.012	0.029	-0.012	-0.004	-0.072	0	0.06	-0.021	0.012	0.045	0.001	-0.028
YWHAQ (UniProt P27348)	0.001	0.038	0.07	0.466 (active)	-0.012	-0.089	-0.024	-0.043	-0.043	-0.095	-0.008	-0.005	0.04	0.037	0.011	0.095	0.019	-0.023	-0.035	0.014
VAV1 (UniProt P15498)	0	0.012	-0.059	-0.057	0.071	-0.02	0.011	-0.044	-0.087	0.066	0.022	-0.031	0.007	0.009	0.04	0.022	0	-0.018	0.007	-0.054
WRB (UniProt O00258)	-0.067	-0.118	0.034	-0.138	0.006	0.348 (active)	-0.033	-0.074	-0.017	0.339	0.06	-0.017	-0.014	0.183	0.082	0.015	-0.044	-0.005	0.071	0.024
UPF3B (UniProt Q9BZI7)	0.005	0.021	0.007	-0.171	0.016	0.037	0.031	0.003	-0.012	0.067	-0.016	0.012	0.004	0.014	0.005	-0.013	0.014	0.022	-0.025	-0.003
ZMYM4 (UniProt Q5VZL5)	-0.022	0.037	-0.009	-0.07	-0.007	0.004	0.028	0.031	0.008	0.042	-0.016	0.003	-0.001	-0.005	-0.061	-0.028	-0.051	0.067	0.021	-0.003
USP34 (UniProt Q70CQ2)	-0.002	-0.008	-0.094	0.03	0.004	-0.122	0.011	0.01	-0.041	0.018	-0.018	-0.002	-0.042	-0.018	0.023	-0.041	0.021	0.074	0.018	0
VASP (UniProt P50552)	-0.006	0.004	0.007	-0.017	0.047	0.005	0.019	-0.004	0.136	0.009	-0.025	-0.002	-0.061	-0.014	-0.001	0.012	0.008	-0.012	-0.006	0.013
WDR24 (UniProt Q96S15)	-0.004	0.104	-0.006	-0.072	0.004	0.072	0.065	-0.166	-0.134	0.125	0.124	-0.09	-0.072	0.05	-0.022	-0.013	-0.096	0.038	0.04	-0.002
